Hits are enriched below; roughly 18% of the tested compounds scored in any of these assays.
DT40 TDP1 CPT – qHTS for Inhibitors of human tyrosyl-DNA phosphodiesterase 1 (TDP1): qHTS in cells in presence of CPT; chicken DT40 Tdp1-/-;hTDP1 cells + 20 nM CPT, ATP luminescence, 48 h; Potency, µM (series often up to 46.2 µM), actives largely listed as inhibitors; 420,000 tested, 12% active; further: nearly all actives have a fitted effect of over 55% in size
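Chicken DT40 Tdp1-/- cells complemented with human TDP1, 400 cells/well, exposed to compounds plus 20 nM camptothecin for at least 48 h at 37 C; viability read as ATP content by CellTiter-Glo luminescence.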
RORg inh – qHTS for inhibitors of ROR gamma transcriptional activity; Drosophila S2 Gal4-RORgamma UAS-luciferase reporter, 20 h; Nuclear receptor ROR-gamma (Mus musculus), P51450; 310,000 tested, 5.4% active; AID 2551, 2010; Potency, µM (titrated, usually from 53.6 µM), actives largely listed as inhibitors; further: nearly all actives have a fitted effect of over 60% in size
Target sequence (P51450 whole entry, looked up, the tested form may be a part): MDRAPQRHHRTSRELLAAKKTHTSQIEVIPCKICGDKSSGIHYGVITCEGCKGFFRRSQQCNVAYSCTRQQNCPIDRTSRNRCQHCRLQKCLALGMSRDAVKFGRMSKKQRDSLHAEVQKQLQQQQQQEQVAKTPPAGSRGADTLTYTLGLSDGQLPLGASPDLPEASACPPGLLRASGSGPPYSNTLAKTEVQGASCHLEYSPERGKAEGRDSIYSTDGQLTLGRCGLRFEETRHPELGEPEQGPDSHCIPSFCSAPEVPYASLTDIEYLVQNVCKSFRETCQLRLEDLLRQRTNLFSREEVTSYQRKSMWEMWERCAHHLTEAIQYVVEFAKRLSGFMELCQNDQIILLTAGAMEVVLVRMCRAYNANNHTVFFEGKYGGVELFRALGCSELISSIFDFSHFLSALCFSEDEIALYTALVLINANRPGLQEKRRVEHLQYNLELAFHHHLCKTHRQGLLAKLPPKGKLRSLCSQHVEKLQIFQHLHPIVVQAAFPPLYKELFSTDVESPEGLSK
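Stable Schneider cell line, Gal4 DNA-binding domain fused to ROR gamma, UAS-luciferase. Cmpd 1 hr RT → CuSO4 700 uM final → 20 hr RT → luciferase reagent 10 min → luminescence.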
VP16 counter – VP16 counterscreen qHTS for inhibitors of ROR gamma transcriptional activity; AID 2546, 2010; Potency, µM (top dose mostly 53.6 µM), usual class: inhibitors; Drosophila S2 Gal4-VP16 UAS-luciferase, luminescence, 20 h; 310,000 tested, 3.5% active;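 further: Gal4-VP16 expression switched on by copper sulfate through the metallothionein promoter; nearly all actives have a fitted effect of over 50% in size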
IL1B secr inh – qHTS for Inhibitors of Inflammasome Signaling: IL-1-beta AlphaLISA Primary Screen | 360,000 tested, 4.7% active | THP-1 LPS/ATP IL-1B secretion, AlphaLISA, 16 h; hits give low values | activity change, % at 57.5 µM | AID 743279, 2014; in the data active means activity change below about -50%; inconclusive means mostly about -30% to -49%
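THP-1 cells pretreated 1 hr with compounds (up to 57.5 uM final), then stimulated with LPS (250 ng/mL final) plus ATP (1.25 mM final); secreted IL-1B measured by AlphaLISA after 16 hr, decreased signal indicating inhibition.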
LDHA block – qHTS assay for inhibitors of human lactate dehydrogenase; activity change, % (values are at about 110 or 230 µM); 480,000 tested, 0.15% active; purified LDHA, NADH/diaphorase-resazurin fluorescence; hits give low values; in the data active means activity change below about -30%; inconclusive means mostly about -25% to -30%
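Human LDH5 (2 nM) was incubated with 0.06 mM NADH and 0.2 mM pyruvate for 5 min at room temperature in Tris pH 7.4. Remaining NADH was coupled through diaphorase/resazurin, and resorufin fluorescence was read at 0 and 20 min.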
TDP1 cell noCPT – qHTS for Inhibitors of human tyrosyl-DNA phosphodiesterase 1 (TDP1): qHTS in cells in absence of CPT. DT40 Tdp1-/- hTDP1 cells, no CPT, ATP luminescence, 48 h. Potency, µM (highest dose often 46.2 µM), actives largely listed as inhibitors. 420,000 tested, 15% active. AID 686978, 2013; further: nearly all actives have a fitted effect of over 55% in size
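Compound effects on proliferation are scored in DT40 Tdp1-/-;hTDP1 cells in the absence of CPT. ATP levels (CellTiter-Glo luminescence) are recorded after a ≥48 hr, 37 °C incubation.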
Hits are given with their value; 0 = inactive; ? = inconclusive; - = no result given; [ ] = remark or other dose. Unless noted, the call rests on the fitted dose curve; in most records, active means well fitted curve in the direction sought with a large enough effect; inconclusive means small, poorly fitted or top-dose-only effect, or another doubt; inactive means no such curve, though single readings can be large; an effect the other way counts as inactive or inconclusive.

SMILES	DT40 TDP1 CPT	RORg inh	VP16 counter	IL1B secr inh	LDHA block	TDP1 cell noCPT
CC(Sc1nnc(Nc2ccccc2F)s1)C(=O)N1CCc2ccccc21 (stereo not given)	-	-	-	-	0	-
Cc1ccc(CNC(=S)Nc2ccccc2Cl)cc1	-	-	-	-	0	-
NC(=S)N=Nc1c(O)n(Cc2ccccc2)c2ccccc12	5.8µM	3.2µM	?	0	0	6.5µM
O=C(Nc1cccc(C(F)(F)F)c1)N1CC2CCCN2c2ccccc21 (stereo not given)	?	-	-	-	0	?
CC(C)C[C@H](NC(=O)c1nc[nH]c1C(=O)NCc1ccccc1)C(=O)OCc1ccccc1	?	4.47µM	11.2µM	0	0	?
C1C2CC3CC1CC(C2)C3NC12CC3CC(CC(C3)C1)C2 (stereo not given)	-	-	-	-	0	-
Cc1ccc(NC(=O)CCc2nc3cccnc3n2-c2ccccc2)cc1Cl	16µM	-	-	-	0	16µM
COc1ccc(Cc2nc3ccc(C(=O)NCCc4ccccc4)cc3o2)cc1	26µM	-	-	-	0	?
O=C(/C=C/c1cccc(C(F)(F)F)c1)Nc1cccc(C(F)(F)F)c1	23µM	?	?	-92	0	23µM
CCOC(=O)c1cnc2c(C(=O)OC)cccc2c1NCCN1CCOCC1	0	0	0	0	0	0
CCOC(=O)CC(C)(C)/C(C)=N/Nc1ccc([N+](=O)[O-])cc1[N+](=O)[O-]	?	?	?	0	0	15µM
COCCn1c(COc2ccccc2-c2ccccc2)nnc1SC(F)F	-	-	-	-	0	-
Cc1nn(C)c2sc(C(=O)N3CCN(S(=O)(=O)c4ccccc4Cl)CC3)cc12	-	-	-	-	0	-
COc1ccc(C)cc1S(=O)(=O)[C@H]1CS(=O)(=O)C[C@@H]1NCc1ccccn1	-	-	-	-	0	-
CC(C)NC(=O)C1CC(=O)N(c2ccc(Br)cc2)C1 (stereo not given)	-	-	-	-	0	-
CCSc1nnc(NC(=O)CSc2nccn2-c2cccc(C)c2C)s1	?	10µM	?	0	0	?
CN(C)c1ccc(CNC(=O)CCCN2C(=O)c3cccnc3Oc3ccc(Cl)cc32)cc1	18.4µM	-	-	-	0	?
C=CCNC(=O)NC(=O)CN(C)Cc1ccc(OC)c(OC(F)F)c1	-	-	-	-	0	-
COc1ccc(C(CC(=O)N2CCCC(C)C2)c2c(OC)cc(OC)c3ccc(=O)oc23)cc1 (stereo not given)	?	0	0	0	0	18µM
C/C=C/c1ccc(OCCOCCNCc2ccccc2)c(OC)c1	?	0[1.91 µM]	0	?	0	18µM
Cn1c(SCC(N)=O)nnc1-c1cc2c(s1)CCC(C(C)(C)C)C2 (stereo not given)	-	-	-	-	0	-
O=C(Nc1ccncc1)c1cc(-c2cccc(Br)c2)nc2ccccc12	?	-	-	-78	0	?
CCC1CCCN(C(=O)CCn2cnc3c2c(=O)n(C)c(=O)n3C)C1 (stereo not given)	-	-	-	-	0	-
N=c1nc2n(cc1F)C1OC(CO)C(O)C1O2 (stereo not given)	0.13µM	-	-	0	0	0.13µM
COc1ccc(NC(=S)NCc2cccs2)cc1	0	3.98µM	?	0	0	0
SMILES	DT40 TDP1 CPT	RORg inh	VP16 counter	IL1B secr inh	LDHA block	TDP1 cell noCPT
COCCN1C(=O)c2ccccc2N2C(=O)CCC12C(=O)OCc1cc(=O)oc2cc(OC)ccc12 (stereo not given)	-	-	-	-	0	-
COC(=O)[C@@]12C[C@@H](CC(=O)N3CCSCC3)C(=O)N(Cc3ccccc3)C1=CCC(C)(C)C2	0	-	-	0	0	?
Cc1onc(-c2ccccc2)c1C(=O)NC1CCC(C)CC1 (stereo not given)	13µM	-	-	0	0	?
CC(C)CNS(=O)(=O)c1ccc(CCC(=O)Nc2cc(Cl)ccc2Oc2ccccc2)cc1	?	0	0	?	0	?
CC(=O)c1cnn(-c2cc(Oc3ccc(C#N)cc3)nc(C)n2)c1C	-	-	-	-	0	-
COc1ccc(/C=C2\SC(N3CCCCC3)=NC2=O)cc1OC	0	0	0	0	0	21µM
O=c1nc2n(-c3cccc(Cl)c3)c3cccc(Cl)c3cc-2c(=O)[nH]1	-	-	-	-	0	-
Cn1ccc2c(-c3ccc(C(C)(C)C)cc3)cc3c(c21)C1CCC3O1 (stereo not given)	?	-	-	0	0	23.1µM
Fc1c(F)c(F)c(N=Cc2ccsc2)c(F)c1F	-	-	-	-	0	-
